The source of these data is PubChem BioAssay (NCI).

This is part of a sample that, as a whole, favours compounds with a hit. Of some 83,000 tested, about 20% had one in any assay.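 How to read the values: 0–100, growth inhibition (40 = 60% inhibited); 0, no net growth; -100 to 0, cell death (-40 = 40% of starting cells died; -100 = all dead).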 Unmarked numbers belong to inactive results. Active and inactive are the calls of the source. Rule for the calls: active = growth percent below 10; inactive = the rest.

The assay deals with HCC-2998 colon. Description: NCI-60 one-dose screen, 48 h (100 = growth as untreated, 0 = no growth, -100 = all killed). Conditions: 10 µM unless noted.
Regarding `COc1ccccc1CNCCCCCCCCCCCCN1C(=O)c2ccc3c4c(ccc(c24)C1=O)C(=O)N(CCCCCCCCCCCCNCc1ccccc1OC)C3=O`, the growth was 80.9%.
In the case of `Cc1nn(CC(=O)O)c2c1C(=O)CC(C)(C)C2` it was 98.9%; in that of `CCCCCCCCCCCCCCn1c2ccccc2c2c3c(c4c5cc(OC)ccc5oc4c21)C(=O)NC3=O`, 107%.
The value for `COc1cccc(C2C3=C(COC3=O)N(CCO)c3cc4c(cc32)OCO4)c1` (stereo not drawn) was 5.59% (active); that for `CCCCCCCCCCCCCCNc1nc(CO)ncc1-c1ccc(C(F)(F)F)cc1` was 99.4%; that for `CN1CCc2cccc3c2C1Cc1ccc(O)c(O)c1-3` (stereo not drawn) was 86.5%.
Take `O=C1NC(=S)S/C1=C\c1cccc([N+](=O)[O-])c1`: the growth was 87.4%.
For `CN(C)C(=S)SCN1C(=O)c2ccc([N+](=O)[O-])cc2S1(=O)=O`, the growth is 102%.
The value for `O=C(Nc1ccc(Cl)c(Cl)c1)OCn1ncc2ccc([N+](=O)[O-])cc21` was 93.8%; that for `CC(C)(C)[Si](C)(C)OC1[C@@H](CNC(=O)NC(=O)CCl)O[C@@H](n2cnc3c(N)ncnc32)[C@H]1O[Si](C)(C)C(C)(C)C` (stereo partly drawn) was -69.5% (active); that for `COC(=O)c1c2c(c(C)[n+]([O-])c1C)C(=O)C=C(NCc1ccc(F)cc1)C2=O` was -40.2% (active).
Consider `CCCN(CCC)c1ccc(/C=C/c2ccc3cc(OCC)ccc3n2)cc1`, for which the growth is 94.4%.
In the case of `CCOC(=O)c1c(Cl)c2c(n1Cc1cc(OC)cc(OC)c1)-c1oncc1CCC2` it was 55%; in that of `O=c1[nH]c(=S)[nH]c(=O)n1Cc1cccc2ccccc12`, 86.5%.
The value for `CC1=CN2C(=NC3=C(CCCC/C3=C\c3ccccc3)C2c2ccccc2)S1` (stereo not drawn) was 103%.
In the case of `COc1cc(CNCCN2C(=O)c3ccc4c5c(ccc(c35)C2=O)C(=O)N(CCNCc2cc(OC)c(OC)c(OC)c2)C4=O)cc(OC)c1OC` it was -100% (active).
As for `COc1ccc(-c2nc3sc(C)nn3c2-c2nc3cc(C)c(C)cc3[nH]2)cc1`, the growth was 106%.
The value for `Cc1nc2cc(Nc3nc(NCCN)nc(Nc4ccc(F)cc4)n3)ccc2n1Cc1ccccc1` was 70.6%; that for `Cc1ccc2c(N/N=C\c3ccco3)cc(C)nc2n1` was 65.4%; that for `CCCC1=NNC(=O)C1` was 119%.
In the case of `O=C(NCc1ccc(F)cc1)C1CN(c2ccc(Cl)cc2)N(c2ccc(Cl)cc2)C1=O` (stereo not drawn) it was 84.6%; in that of `CC1SC(c2ccc(Cl)cc2)N(CCc2cccs2)C1=O` (stereo not drawn), -1.78% (active).
In the case of `COc1cccc2c(=O)c3c(sc12)c(NCCN(C)C)nc1ccccc13`, the growth was 12.2%.
In the case of `NC(=O)c1cccc(-n2ccc3cc(NC(=O)Nc4ccc(Cl)c(Cl)c4)ccc32)n1` it was 97.7%.
In the case of `Cc1ccc(S(=O)(=O)N2C/C(=C\c3cc(F)cc(F)c3)C(=O)/C(=C/c3cc(F)cc(F)c3)C2)cc1` it was -82.6% (active); in that of `Cn1c(=O)c(S(=O)(=O)c2ccccc2)cc2ccc3c(cnn3-c3ccc(Cl)cc3)c21`, 93.4%.
In the case of `CSc1ccc(OC(C)=O)cc1C` it was 102%; in that of `O=c1onc(-c2ccccc2)c2ccccc12`, 98.9%; in that of `Nc1cc(Br)c(-c2nnc(CCC(=O)c3nc4ccccc4[nH]3)o2)c(Br)c1`, 78%.
With `O=C1CC2c3cc(-c4cc5ccccc5o4)ccc3CCN2C(=O)N1c1ccccc1` (stereo not drawn), the growth is 110%.
Turning to `COc1cccc(-c2ccc3c(c2)C2CCN(Cc4ccccc4)C3C2)c1` (stereo not drawn), the growth is 83.5%.
The value for `CCCCCCCCCCCCSC1=CC(=O)C=CC1=O` was 94.3%; that for `COc1cc(/C=C/C(=O)C2=C(/C=C/c3ccc(O)c(OC)c3)NC(=O)NC2c2ccc(O)c(OC)c2)ccc1O` (stereo not drawn) was 119%; that for `CCOC(=O)c1c(Cl)c2c(n1Cc1ccc(OC)cc1)-c1oncc1CCC2` was 66.9%.
The value for `Cc1nc2cc(Nc3nc(N4CCCCC4)nc(N4CCOCC4)n3)ccc2n1Cc1ccccc1` was 94.3%.
In the case of `COc1ccc(C2CC(c3cc(OC)c(OC)c(OC)c3)=NN2c2ccc(S(N)(=O)=O)cc2)cc1` (stereo not drawn) it was 79.7%; in that of `Brc1ccccc1Nc1ccc2nnc(-c3ccncc3)n2n1`, 113%.
Take `Brc1ccc(SCN(CSc2ccc(Br)cc2)Cc2ccccc2)cc1`: the growth was 113%.
